# Results from PubChem BioAssay (NCATS).
# Inconclusive results are not listed. Calls of active or inactive are those of the source. Unless noted, calls follow the shape of the dose curve; as a rule, active = well fitted curve in the direction sought with a large enough effect; inconclusive = small, poorly fitted or top-dose-only effect, or another doubt; inactive = no such curve, though single readings can be large; an effect the other way counts as inactive or inconclusive.
# What was measured:
# [1] = Quantitative High-Throughput drug screen in 47 multiple myeloma cell lines against the NCATS MIPE library collection: UTMC2_PLB cell viability assay (AID 1919868); settings: CellTiter-Glo ATP luminescence, 48 h; viability (% of DMSO control): at 45.8 µM (top of the series) unless noted; also: nearly all actives have a fitted effect of over 55% in size; also: potency is read from the fitted curve at half-maximal effect;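 as to viability (% of DMSO control): 100% = DMSO-only wells and 0% = media-only wells without cells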
# How it was run: (§1)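 Plated at 500 cells per well, myeloma lines received MIPE 4.0 compounds by pin tool. Following 48 h culture at 37 °C, CellTiter-Glo luminescence gave viability relative to DMSO and media-only controls.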
# [2] = Quantitative High-Throughput drug screen in 47 multiple myeloma cell lines against the NCATS MIPE library collection: OPM2_DSMZ cell viability assay (AID 1919872); also: nearly all actives have a fitted effect of over 30% in size; also: potency is read from the fitted curve at half-maximal effect
# How it was run: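 Approved and investigational drugs from MIPE 4.0 were added by pin tool to 500 cells per well. After 48 hours at 37C, ATP-based CellTiter-Glo luminescence indicated remaining viability.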
# [3] = Quantitative High-Throughput drug screen in 47 multiple myeloma cell lines against the NCATS MIPE library collection: KMS28BM_JCRB cell viability assay (AID 1919874); also: nearly all actives have a fitted effect of over 35% in size; also: potency is read from the fitted curve at half-maximal effect
# How it was run: as §1
# [4] = qHTS drug screen for cell cycle checkpoint inhibitors in PARPi-resistant BRCA-mutant ovarian cancer cell lines. (AID 1963452; calls by dose curve; also: potency is read from the fitted curve at half-maximal effect); settings: PEO1/OlaR viability, CellTiter-Glo luminescence, 96 h; for Z-AUC: stronger effect = lower value
# How it was run: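 PEO1, PEO4 and PEO1/OlaR ovarian cancer cells, 600 per well, exposed 96 h at 37C to a dilution series. Viability read by CellTiter-Glo luminescence, normalized to DMSO and empty wells; activity summarized as Z-AUC.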
# [5] = Quantitative High-Throughput drug screen in 47 multiple myeloma cell lines against the NCATS MIPE library collection: PE2_PLB cell viability assay (AID 1919869); also: nearly all actives have a fitted effect of over 35% in size; also: potency is read from the fitted curve at half-maximal effect
# How it was run: as §1
# [6] = Quantitative High-Throughput drug screen in 47 multiple myeloma cell lines against the NCATS MIPE library collection: PCM6_Riken cell viability assay (AID 1919870); also: nearly all actives have a fitted effect of over 30% in size; also: potency is read from the fitted curve at half-maximal effect
# How it was run: as §1
# [7] = Quantitative High-Throughput drug screen in 47 multiple myeloma cell lines against the NCATS MIPE library collection: RPMI8226_ATCC cell viability assay (AID 1919871); also: nearly all actives have a fitted effect of over 30% in size; also: potency is read from the fitted curve at half-maximal effect
# How it was run: as §1
# [8] = Quantitative High-Throughput drug screen in 47 multiple myeloma cell lines against the NCATS MIPE library collection: KMS11_JCRBsus cell viability assay (AID 1919873); also: nearly all actives have a fitted effect of over 50% in size; also: potency is read from the fitted curve at half-maximal effect
# How it was run: as §1
# [9] = qHTS for identification of novel therapeutic agents for treatment of microphthalmiaassociated transcription factor (MiT) renal cell carcinoma (RCC) (AID 1963991; calls by dose curve; also: potency is read from the fitted curve at half-maximal effect); settings: CellTiter-Glo, 48 h; for z-score: stronger effect = lower value
# How it was run: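 Three TFE3-fusion RCC lines (UOK109, UOK124, UOK145), 500 cells/well in complete medium, were treated with MIPE 4.0 compounds for 48 hours at 37 C. Viability was by CellTiter-Glo luminescence, normalized to DMSO (100%) and empty wells (0%); curves fitted over 11 concentrations.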
# [10] = qHTS profiling for inhibitors of Plasmodium falciparum proliferation (AID 504749);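 also: 0% = DMSO vehicle and full inhibition = artemisinin control; nearly all actives have a fitted effect of over 60% in size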; settings: P. falciparum in erythrocytes, SYBR Green DNA, 72 h; at 12.8 µM (top of the series); parasite line A
# How it was run: (§2)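 Three-day growth assay of blood-stage parasites in erythrocytes (0.3% parasitemia, 2.5% hematocrit) at 37 C, 5% CO2, quantified by SYBR Green DNA staining after overnight detergent lysis.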
# [11] = test system: 3D7; test: as above; settings: P. falciparum in erythrocytes, SYBR Green DNA, 72 h; series mostly up to 28.7 µM
# How it was run: as §2
# [12] = test system: 7G8; test: as above; settings: P. falciparum in erythrocytes, SYBR Green DNA, 72 h; series mostly up to 28.7 µM
# How it was run: as §2
# [13] = test system: AA1029; test: as above; settings: P. falciparum in erythrocytes, SYBR Green DNA, 72 h; series mostly up to 28.7 µM
# How it was run: as §2
# [14] = test system: AS120; test: as above; settings: P. falciparum in erythrocytes, SYBR Green DNA, 72 h; series mostly up to 28.7 µM
# How it was run: as §2
# [15] = test system: ATS189; test: as above; settings: P. falciparum in erythrocytes, SYBR Green DNA, 72 h; series mostly up to 28.7 µM
# How it was run: as §2
# [16] = test system: ATS95; test: as above; settings: P. falciparum in erythrocytes, SYBR Green DNA, 72 h; series mostly up to 28.7 µM
# How it was run: as §2
# [17] = test system: C2A; test: as above; settings: P. falciparum in erythrocytes, SYBR Green DNA, 72 h; series mostly up to 28.7 µM
# How it was run: as §2
# [18] = test system: CP185; test: as above; settings: P. falciparum in erythrocytes, SYBR Green DNA, 72 h; series mostly up to 28.7 µM
# How it was run: as §2
# [19] = test system: CP191; test: as above; settings: P. falciparum in erythrocytes, SYBR Green DNA, 72 h; series mostly up to 28.7 µM
# How it was run: as §2
# [20] = test system: CP192; test: as above; settings: P. falciparum in erythrocytes, SYBR Green DNA, 72 h; series mostly up to 28.7 µM
# How it was run: as §2
# [21] = measured here: PEO1 parental Z-AUC
# [22] = TFE3-RCC UOK109 viability, measured here: UOK109 Z-AUC
# [23] = TFE3-RCC viability, measured here: UOK124 Z-AUC
# [24] = TFE3-RCC viability, measured here: UOK145 Z-AUC
structure (smiles),measurement,setting,value
Cn1c(=O)n(-c2ccc(C(C)(C)C#N)cc2)c2c3cc(-c4cnc5ccccc5c4)ccc3ncc21,Potency,[1],9.3 nM (active)
same,Potency,[2],74.3 nM (active)
same,Potency,[3],20.9 nM (active)
same,Potency,[4],2 nM (active)
same,Z-AUC,[4]; [21],-1.42
same,Z-AUC,[4]; measured here: PEO4 Z-AUC,-1.44
C=C1C(=CC=C2CCCC3(C)[C@@H]([C@H](C)C=CC=CC(O)(CC)CC)CC[C@@H]23)C[C@@H](O)C[C@@H]1O (stereo partly specified),Potency,[5],23500 nM (active)
same,Potency,[6],33200 nM (active)
same,Potency,[7],26400 nM (active)
same,Potency,[8],23500 nM (active)
same,Potency,[3],20900 nM (active)
Nc1ccc(C(=O)c2cc3c(ccc4ccccc43)[nH]2)cc1,Potency,[1],9350 nM (active)
same,Potency,[2],6620 nM (active)
same,Potency,[3],935 nM (active)
CN[C@H]1CCc2cc(OC)c(OC)c(OC)c2-c2ccc(OC)c(=O)cc21,Potency,[1],9.3 nM (active)
same,Potency,[7],8.3 nM (active)
same,Potency,[2],1.7 nM (active)
same,Potency,[3],3.3 nM (active)
same,Potency,[4],174 nM (active)
same,Z-AUC,[4]; [21],-1.41
same,Z-AUC,[4]; measured here: PEO4 Z-AUC,-1.47
same,Potency,"[9]; TFE3-RCC UOK109 viability, active = Z-AUC below -0.8 in all three lines",3.72 nM (active)
same,z-score,[9]; [22],-2.54
same,z-score,[9]; [23],-2.9
same,z-score,[9]; [24],-0.848
COc1cccc2c(NCc3ccccc3)nc(-n3c(N)nc4ccccc43)nc12,Potency,[5],5260 nM (active)
same,Potency,[6],2350 nM (active)
same,Potency,[7],8330 nM (active)
same,Potency,[2],8330 nM (active)
same,Potency,[8],2640 nM (active)
same,Potency,[3],2960 nM (active)
same,Z-AUC,[4],-0.255 (inactive)
same,Z-AUC,[4]; [21],0.136
same,Z-AUC,[4]; measured here: PEO4 Z-AUC,-0.014
COc1cc(C(=O)N2CCC(N3CCN(C)CC3)CC2)ccc1Nc1ncc2c(n1)N(C)c1ccccc1C(=O)N2C,Potency,[5],5260 nM (active)
same,Potency,[6],14800 nM (active)
same,Potency,[7],10500 nM (active)
same,Potency,[8],1660 nM (active)
same,Potency,[3],3320 nM (active)
same,Z-AUC,[4],-0.667 (inactive)
same,Z-AUC,[4]; [21],-0.239
same,Z-AUC,[4]; measured here: PEO4 Z-AUC,-1.55
O=C(O)c1ccc2cc(-c3ccc(O)c(C45CC6CC(CC(C6)C4)C5)c3)ccc2c1,Potency,[1],264 nM (active)
same,Potency,[6],16600 nM (active)
same,Potency,[3],1320 nM (active)
same,Z-AUC,[4],-0.815 (inactive)
same,Z-AUC,[4]; [21],-1.55
same,Z-AUC,[4]; measured here: PEO4 Z-AUC,-1.16
Nc1ccc(S(=O)(=O)Nc2ncccn2)cc1,Potency,[1],inactive
same,Potency,[6],inactive
same,Potency,[2],inactive
same,Potency,[8],inactive
same,Potency,[3],inactive
same,z-score,[9]; [22],-0.287
same,z-score,[9]; [23],0.624
same,z-score,[9]; [24],-0.336
same,"activity, negative = inhibition",[10],8.9% (inactive)
same,Potency,[11],inactive
same,Potency,[12],inactive
same,Potency,[13],inactive
same,Potency,[14],inactive
same,Potency,[15],inactive
same,Potency,[16],inactive
same,Potency,[17],inactive
same,Potency,[18],inactive
same,Potency,[19],inactive
same,Potency,[20],inactive
CCCCCCCCCC(=O)N[C@@H](Cc1c[nH]c2ccccc12)C(=O)N[C@H](CC(N)=O)C(=O)N[C@@H](CC(=O)O)C(=O)N[C@@H]1C(=O)NCC(=O)N[C@@H](CCCN)C(=O)N[C@@H](CC(=O)O)C(=O)N[C@H](C)C(=O)N[C@@H](CC(=O)O)C(=O)NCC(=O)N[C@H](CO)C(=O)N[C@@H]([C@@H](C)CC(=O)O)C(=O)N[C@@H](CC(=O)c2ccccc2N)C(=O)O[C@@H]1C,Potency,[5],inactive
same,Potency,[6],inactive
same,Potency,[7],inactive
same,Potency,[2],inactive
same,Potency,[8],inactive
same,Potency,[3],inactive
same,Z-AUC,[4],-0.7 (inactive)
same,Z-AUC,[4]; [21],-0.476
same,Z-AUC,[4]; measured here: PEO4 Z-AUC,-0.85
